NIH3T3 tox – kills NIH 3T3 cells. AID 1345082. Potency, µM (doses to about 96.7 µM), hits mostly inhibitors. NIH 3T3 viability, CellTiter-Glo ATP luminescence, 48-72 h. 4.3% of 94,000 active; active = well fitted curve in the direction sought with a large enough effect; inconclusive = small, poorly fitted or top-dose-only effect, or another doubt; inactive = no such curve, though single readings can be large; an effect the other way counts as inactive or inconclusive; also: nearly all actives have a fitted effect of over 55% in size
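First NIH 3T3 cells are plated at 400 cells/well; next compound is pinned in; then plates incubate 48 or 72 hr at 37 °C; finally CellTiter-Glo is added and luminescence read after 10 min.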
Luciferase inh – inhibitors of firefly (Photinus pyralis) luciferase; P08659; 2.5% of 76,000 active; AID 1347043; Potency, µM (highest dose often 115 µM), most hits filed as inhibitors; purified P. pyralis luciferase, luminescence, biochemical; active = well fitted curve in the direction sought with a large enough effect; inconclusive = small, poorly fitted or top-dose-only effect, or another doubt; inactive = no such curve, though single readings can be large; an effect the other way counts as inactive or inconclusive; also: nearly all actives have a fitted effect of over 65% in size
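Luminescence read by CCD imaging after purified firefly luciferase (10nM final) was added to substrate buffer holding 10uM D-luciferin and 10uM ATP, pH 7.5, pre-dosed with compound.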
hNpr1 antagonist – human Npr1 receptor antagonism | P16066 | HEK293 hNpr1 GloSensor cGMP, ANP-stimulated luminescence | Potency, µM (top dose mostly 46.3 µM), most hits filed as inhibitors | 1.6% of 76,000 active; also: nearly all actives have a fitted effect of over 60% in size
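Compound pre-incubated 30 min at room temperature on GloSensor-loaded HEK293 cells stably carrying hNpr1 and the pGS-40F cGMP biosensor. Stimulation uses hNppA at 0.1 nM final; luminescence is taken at baseline and 20 min post-agonist.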
HEK293 tox – kills HEK 293 cells. 6.6% of 94,000 active. Potency, µM (highest dose often 115 µM), most hits filed as inhibitors. AID 1345083. HEK 293 viability, ATP luminescence (CellTiter-Glo), 48-72 h; active = well fitted curve in the direction sought with a large enough effect; inconclusive = small, poorly fitted or top-dose-only effect, or another doubt; inactive = no such curve, though single readings can be large; an effect the other way counts as inactive or inconclusive; also: nearly all actives have a fitted effect of over 60% in size
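Cells seeded first (HEK 293, 250 cells/well), then compound added by pintool. Incubation ran 48 or 72 hr at 37 degree Celsius. CellTiter-Glo was added and luminescence imaged after 10 min at room temperature.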
NPR1 antag cnf – confirmation of human Npr1 natriuretic peptide receptor antagonists; Potency, µM (highest dose often 57.6 µM), hits mostly inhibitors; HEK293 hNpr1 cGMP GloSensor luminescence, ANP-stimulated; 76% of 1,400 active; shares compounds with hNpr1 antagonist; also: nearly all actives have a fitted effect of over 70% in size
NPR2 antag – selectivity test of Npr1 antagonists against human Npr2 | shares compounds with hNpr1 antagonist | HEK293 hNpr2 GloSensor cGMP luminescence, CNP-stimulated | Potency, µM (series often up to 57.6 µM), actives largely listed as inhibitors | 67% of 1,400 active | AID 1347046; also: nearly all actives have a fitted effect of over 70% in size
FLuc inh counter – inhibits firefly luciferase, false Npr1 antagonist flag | purified FLuc enzyme, luminescence, Km substrate | AID 1347047 | Potency, µM (top dose mostly 57.6 µM), actives largely listed as inhibitors | 0.7% of 1,400 active | shares compounds with hNpr1 antagonist; active = well fitted curve in the direction sought with a large enough effect; inconclusive = small, poorly fitted or top-dose-only effect, or another doubt; inactive = no such curve, though single readings can be large; an effect the other way counts as inactive or inconclusive
GloSensor ctrl – control cell line activity, Npr1 antagonist counter-screen; 69% of 1,400 active; Potency, µM (highest dose often 57.6 µM), hits mostly inhibitors; shares compounds with hNpr1 antagonist; HEK293 GloSensor cGMP, SNP-stimulated, luminescence; AID 1347051; also: nearly all actives have a fitted effect of over 70% in size
Each line names hits and unclear results; the compound was inactive in the other large screens (follow-up assays come after a bar, where shown). The list is not random: actives were taken first. Their share in the collection is about 11%. Unless noted, calls follow the shape of the full dose curve.

CCNC(=O)N1Cc2[nH]cnc2C[C@H]1c1nc(-c2ccc(OC(F)(F)F)cc2)no1	NIH3T3 tox inconclusive, Luciferase inh inconclusive, HEK293 tox inconclusive
CC(=O)N1CCC(c2nn(-c3ccccn3)c(=O)[nH]2)CC1	none (no result: Luciferase inh, hNpr1 antagonist)
O=C(Cc1ccc(F)cc1)N1CCN(c2cc(-c3ccc(Cl)cc3)[nH]n2)CC1	NIH3T3 tox inconclusive, hNpr1 antagonist inconclusive, HEK293 tox 40µM | NPR1 antag cnf inconclusive | NPR2 antag inconclusive | FLuc inh counter inactive | GloSensor ctrl inconclusive
COc1ccc(-n2nc3n(c2=O)CCN(Cc2cccn2C)C3)cc1	HEK293 tox inconclusive (no result: Luciferase inh, hNpr1 antagonist) | NPR1 antag cnf inconclusive | NPR2 antag inconclusive | FLuc inh counter inconclusive | GloSensor ctrl inconclusive
Cc1ccc(CN2CCN(C(=O)c3ccc4c(c3)C(O)CCCCCN4C)CC2)cc1 (stereo not given)	NIH3T3 tox inconclusive, hNpr1 antagonist 11µM, HEK293 tox 40µM | NPR1 antag cnf 22µM | NPR2 antag 19µM | FLuc inh counter inactive | GloSensor ctrl 17µM
CN(C)c1cccc(-c2cnc(NC(=O)C3(c4ccccc4)CC3)c3c2CCO3)c1	NIH3T3 tox inconclusive, HEK293 tox inconclusive
CN(Cc1cccnc1)c1ccc2ncc(Nc3cccc(C(F)(F)F)c3)n2n1	NIH3T3 tox inconclusive, hNpr1 antagonist 13µM, HEK293 tox 40µM | NPR1 antag cnf 14µM | NPR2 antag 16µM | FLuc inh counter inactive | GloSensor ctrl 13µM
COc1ccc(-c2noc(CC3CCN(C(=O)c4cc(Cl)ccc4OC)CC3)n2)cc1	NIH3T3 tox inconclusive, HEK293 tox 32µM | NPR1 antag cnf 22µM | NPR2 antag 24µM | FLuc inh counter inactive | GloSensor ctrl 22µM
COc1ccc(-c2noc(CC3CCN(C(=O)c4cc(F)ccc4F)CC3)n2)cc1	NIH3T3 tox inconclusive, hNpr1 antagonist 7.1µM, HEK293 tox inconclusive | NPR1 antag cnf 6.9µM | NPR2 antag 6.9µM | FLuc inh counter inactive | GloSensor ctrl 4.3µM
COc1ccc(S(=O)(=O)NC[C@H]2Cn3c(-c4ccc(Cl)cc4)cnc3CO2)cc1	NIH3T3 tox 79µM, hNpr1 antagonist inconclusive, HEK293 tox 89µM | NPR1 antag cnf inconclusive | NPR2 antag inconclusive | FLuc inh counter inactive | GloSensor ctrl inactive
O=C(NC1CCN(c2cc(-c3ccc(F)cc3)[nH]n2)CC1)c1cccc2[nH]ccc12	NIH3T3 tox 40µM, hNpr1 antagonist inconclusive, HEK293 tox 40µM | NPR1 antag cnf inconclusive | NPR2 antag inconclusive | FLuc inh counter inactive | GloSensor ctrl inactive
CCOC(=O)c1ccc(NC(=O)Cn2c(N3CCC(C)CC3)nc(C)cc2=O)cc1	NIH3T3 tox inconclusive, hNpr1 antagonist 14µM, HEK293 tox inconclusive | NPR1 antag cnf 22µM | NPR2 antag 19µM | FLuc inh counter inactive | GloSensor ctrl 22µM
CC(C)(C)C(=O)N[C@H]1CO[C@H]2[C@@H]1OC[C@@H]2Nc1nccc(-c2ccc(-c3ccccc3)cc2)n1	hNpr1 antagonist inconclusive, HEK293 tox inconclusive | NPR1 antag cnf 22µM | NPR2 antag inconclusive | FLuc inh counter inactive | GloSensor ctrl 22µM
CN1CCC2(C1)CN(CC1CC1)c1ccc(C(=O)NCC3CC3)cc12 (stereo not given)	NIH3T3 tox inconclusive, HEK293 tox inconclusive
O=C(NCC1CC1)c1nc2c(o1)CCN(Cc1ccc3c(c1)CCO3)CC2	NIH3T3 tox inconclusive, hNpr1 antagonist 25µM, HEK293 tox inconclusive | NPR1 antag cnf 44µM | NPR2 antag inconclusive | FLuc inh counter inactive | GloSensor ctrl 35µM
CNC(=O)c1cc(C2CC2)nc2c1c(C1CCN(C(=O)Cc3ccccn3)CC1)nn2C	none (no result: Luciferase inh, hNpr1 antagonist)
O=C1CCCCC(C(=O)N2CCc3ccccc3C2)N1 (stereo not given)	HEK293 tox inconclusive

Screening data as filed in PubChem BioAssay.
